TGFb SMAD3 inh = qHTS for Inhibitors of TGF-b | HepG2 CAGA-GFP TGF-b/SMAD3 reporter, GFP fluorescence, 18 h; TGF-beta stimulated, 500 pg/mL final | Potency, µM (highest dose often 46.1 µM), for the others: top-dose activity, negative = inhibition, most hits filed as inhibitors | 1.2% of 410,000 active | AID 588855, 2011; note: potency is the fitted concentration of half-maximal effect; % is set by controls: 0 for no effect and ±100 for the full control effect; nearly all actives have a fitted effect of over 65% in size
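Inhibition was scored as loss of TGF-beta-induced (500 pg/mL final, 18 hours, 37 degrees C) GFP in HEPG2 cells carrying a CAGA-GFP reporter, in DMEM with 1% FBS. Well GFP was summed per cell; Activity was normalised to unstimulated and stimulated DMSO wells, then concentration-response fitting.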
HepG2 tox = qHTS for Inhibitors of TGF-b: Cytotox Counterscreen | HepG2 CAGA-GFP viability, ATP luminescence, 18 h | Potency, µM (series often up to 46.1 µM), for the others: at the highest dose activity change, negative = cytotoxicity, most hits filed as cytotoxic | 0.76% of 410,000 active; note: potency is the fitted concentration of half-maximal effect
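CellTiter-Glo luminescence gave cytotoxicity after 18 hours at 37 degrees C. The cells were HepG2 CAGA-GFP in 1% FBS DMEM, stimulated with 500 pg/mL TGF-beta after compound addition. %Activity was normalised to no-cell wells (complete cell-killing) and DMSO (no toxicity), and curves were fitted and classified.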
S2 tox = Viability Counterscreen for Primary qHTS for Inhibitors of ATXN expression. 0.49% of 400,000 active. S2 cells (HEK-293 line with an ATXN2-luciferase reporter) viability, CellTiter-Fluor protease fluorescence, 24 h. Potency, µM (highest dose often 56.7 µM), most hits filed as cytotoxic; note: potency is the fitted concentration of half-maximal effect; nearly all actives have a fitted effect of over 40% in size
IL1B secr inh = qHTS for Inhibitors of Inflammasome Signaling: IL-1-beta AlphaLISA Primary Screen; 4.7% of 360,000 active; activity change, % at 57.5 µM; AID 743279, 2014; THP-1 LPS/ATP IL-1B secretion, AlphaLISA, 16 h; active compounds read low; in the data active = activity change below about -50%; inconclusive = mostly about -30% to -49%; note: % is set by controls: 0 for no effect and ±100 for the full control effect
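THP-1 cells pretreated 1 hr with compounds (up to 57.5 uM final), then stimulated with LPS (250 ng/mL final) plus ATP (1.25 mM final); secreted IL-1B measured by AlphaLISA after 16 hr, decreased signal indicating inhibition.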
ATXN2 expr inh = Primary qHTS for Inhibitors of ATXN expression. HEK-293 ATXN2-luciferase reporter, luminescence, 24 h. Potency, µM (doses to about 57 µM), without a hit: at the top dose activity change, negative = inhibition, actives largely listed as inhibitors. 0.72% of 360,000 active; note: potency is the fitted concentration of half-maximal effect; % is set by controls: 0 for no effect and ±100 for the full control effect; nearly all actives have a fitted effect of over 55% in size
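qHTS (up to 57 uM final) was run with 24 h compound exposure of reporter cells at 37 °C. Each well was multiplexed: SteadyGlo luminescence measured ATXN2-luciferase expression after a fluorogenic Gly-Phe-AFC viability readout (25 uM final).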
Active calls of the source: *; [ ] = remark or other dose. Rows were chosen to be rich in hits. Some 5.7% of all compounds tested hit in one or more screens of this group. Unless noted, calls come from the whole dose curve; as a rule, active = well fitted curve in the direction sought with a large enough effect; inconclusive = small, poorly fitted or top-dose-only effect, or another doubt; inactive = no such curve, though single readings can be large; an effect the other way counts as inactive or inconclusive.

Results for O=C(NCc1ccco1)c1ccc(Cl)c(S(=O)(=O)N2CCc3ccccc32)c1 ?
TGFb SMAD3 inh: inconclusive; HepG2 tox: -25%; S2 tox: inactive; IL1B secr inh: -51*; ATXN2 expr inh: -18%

Results for C#CCOc1c(Cl)cc(/C=N/NC(N)=S)cc1OCC ?
TGFb SMAD3 inh: 0%; HepG2 tox: 16%; S2 tox: inactive; IL1B secr inh: 24; ATXN2 expr inh: -19%

How did CCOC(=O)c1c(C)nc2c(c1-c1ccccc1)C(=O)c1ccccc1-2 do in these assays?
TGFb SMAD3 inh: -18%; HepG2 tox: -8%; S2 tox: inactive; IL1B secr inh: -54*; ATXN2 expr inh: -5%

Results for CCC(=O)NC1=C(C#N)C2(CCCC2)Cc2ccccc21 ?
TGFb SMAD3 inh: -18%; HepG2 tox: 10%; S2 tox: inactive; IL1B secr inh: 2; ATXN2 expr inh: -4%

What do the screens show for `Cc1nc(N)nc(N)c1/C=C/C(C)(C)c1ccc(Cl)cc1`?
TGFb SMAD3 inh: inconclusive; HepG2 tox: -69%; S2 tox: inactive; IL1B secr inh: -106*; ATXN2 expr inh: inconclusive

Results for NCC(=O)c1c[nH]c2ccccc12 ?
TGFb SMAD3 inh: -1%; HepG2 tox: 0%

How did CCCCNC(=S)Nc1ccc2nc(N3CCN(CC)CC3)cc(C)c2c1 do in these assays?
TGFb SMAD3 inh: -15%; HepG2 tox: -23%; S2 tox: inactive; IL1B secr inh: inconclusive; ATXN2 expr inh: -10%

Results for CC(=O)Nc1nnc(CSCc2ccccc2F)s1 ?
TGFb SMAD3 inh: 1%; HepG2 tox: 7.9µM*; S2 tox: inactive; IL1B secr inh: 13; ATXN2 expr inh: 37%

How did c1ccc(-c2c(-c3ccccc3)n(Cc3ccco3)c3ncnc(NCCCn4ccnc4)c23)cc1 do in these assays?
TGFb SMAD3 inh: inconclusive; HepG2 tox: 20µM*; IL1B secr inh: -98*; ATXN2 expr inh: inconclusive

What do the screens show for `Cc1ccc(-c2nnc(N3CCN(C(=O)c4ccco4)CC3)c3ccccc23)cc1`?
TGFb SMAD3 inh: -16%; HepG2 tox: -24%; S2 tox: inactive; IL1B secr inh: -63*; ATXN2 expr inh: -21%

How did CC(NC(=O)c1ccco1)c1nnc2n1CCN(Cc1ccc(N3CCCC3)cc1)CC2 (stereo unspecified) do in these assays?
S2 tox: inactive

Results for COc1ccc(-c2cc3nc(C)c(CCC(=O)N4CCN(c5ccc(F)cc5)CC4)c(C)n3n2)c(OC)c1 ?
TGFb SMAD3 inh: 5%; HepG2 tox: -1%; S2 tox: inactive; ATXN2 expr inh: -8%

How did C=CCNC(=O)/C(C#N)=C/c1ccc2c(c1)OCCO2 do in these assays?
TGFb SMAD3 inh: 6%; HepG2 tox: 8%; S2 tox: inactive; IL1B secr inh: -20; ATXN2 expr inh: 0%

What do the screens show for `Cc1ccc(C(=O)NCC(=O)NCC(=O)OCc2ccc(Cl)cc2)cc1`?
TGFb SMAD3 inh: -9%; HepG2 tox: 12%; S2 tox: inactive; IL1B secr inh: -98*; ATXN2 expr inh: -20%

How did COc1cc(-c2cc(-c3ccc(O)cc3)nc(N)c2C#N)ccc1O do in these assays?
TGFb SMAD3 inh: -8%; HepG2 tox: -25%; S2 tox: inactive; IL1B secr inh: -65*; ATXN2 expr inh: 27%

What do the screens show for `CC(=O)N1c2ccc(S(=O)(=O)NCc3ccc(Cl)cc3)cc2CC1C` (stereo unspecified)?
TGFb SMAD3 inh: inconclusive; HepG2 tox: -11%

What do the screens show for `CCOc1ccc(NC(=S)N(CCN2CCOCC2)Cc2cc3cc4c(cc3[nH]c2=O)OCCO4)cc1`?
TGFb SMAD3 inh: 1%; HepG2 tox: -7%; S2 tox: inactive; IL1B secr inh: -53*; ATXN2 expr inh: 1%[11.3 µM]

What do the screens show for `CCc1nnc(NC(=O)c2ccccc2NC(=O)C2CCN(C(=O)c3ccco3)CC2)s1`?
TGFb SMAD3 inh: 1%; HepG2 tox: 4%

What do the screens show for `COc1ccc(-c2cc3nc(NCCCN(C)C)n(C)c(=O)c3s2)c(C)c1`?
TGFb SMAD3 inh: inconclusive; HepG2 tox: 3.5µM*; S2 tox: inactive; IL1B secr inh: -21; ATXN2 expr inh: -24%

How did CCOc1ccccc1NC(=O)n1ncc2cc(Cl)ccc21 do in these assays?
TGFb SMAD3 inh: 2%; HepG2 tox: 0%; S2 tox: inactive; ATXN2 expr inh: 14%

Results for Cc1ccc(S(=O)(=O)CC(CN2CCCCC2)N2CCCCC2)cc1 (stereo unspecified) ?
TGFb SMAD3 inh: 16µM*; HepG2 tox: -93%; S2 tox: inactive; IL1B secr inh: -98*; ATXN2 expr inh: inconclusive

Results for CCOC(=O)C1(CCOc2ccccc2)CCN(Cc2nccn2CC)CC1 ?
TGFb SMAD3 inh: -9%; HepG2 tox: -22%; S2 tox: inactive; IL1B secr inh: -4; ATXN2 expr inh: -24%

Results for Cc1ccccc1NC(=O)CSc1ccc(-c2cccs2)nn1 ?
TGFb SMAD3 inh: 0%; HepG2 tox: -14%

How did COc1ccc(OC)c(/C=C/c2sc3ccccc3[n+]2C)c1 do in these assays?
TGFb SMAD3 inh: -2%; HepG2 tox: 2%

Results for O=C(NCCN1CCOCC1)c1ccc(Cl)c(Cl)c1 ?
TGFb SMAD3 inh: 0%; HepG2 tox: 8%; S2 tox: inactive; IL1B secr inh: 6; ATXN2 expr inh: -13%

What do the screens show for `CCCn1c(=O)c2sccc2n2c(CCCC(=O)N3CCN(c4ccc(OC)cc4)CC3)nnc12`?
TGFb SMAD3 inh: inconclusive; HepG2 tox: -10%

How did O=C(NC(NC(=S)Nc1ccccc1Cl)C(Cl)(Cl)Cl)c1cccc(Cl)c1 (stereo unspecified) do in these assays?
TGFb SMAD3 inh: inconclusive; HepG2 tox: -45%; S2 tox: inconclusive; IL1B secr inh: -87*; ATXN2 expr inh: inconclusive

What do the screens show for `O=C(NNC(=O)c1ccc(Cl)c([N+](=O)[O-])c1)c1ccncc1`?
TGFb SMAD3 inh: -14%; HepG2 tox: 23%; S2 tox: inactive; IL1B secr inh: -15; ATXN2 expr inh: -29%

How did COc1ccc(C(C)C)cc1-c1cncc(NC(C)=O)n1 do in these assays?
TGFb SMAD3 inh: 0%; HepG2 tox: -3%; S2 tox: inactive; IL1B secr inh: -96*; ATXN2 expr inh: 13%
